Data reported in PubChem BioAssay AID651593 (National Center for Advancing Translational Sciences (NCATS), 2012).
In all, about 1,100 compounds went through this assay and about 860 (78%) were called active. Not shown: some 19% with an inconclusive outcome. Calls follow the shape of the dose curve; as a rule, active = well fitted activation curve with a large enough effect; inconclusive = small, poorly fitted or top-dose-only effect; inactive = flat fitted curve, though single readings scatter. The set was probably picked from earlier hits. The list shows a part of the results.

Assay: qHTS of Nrf2 Activators: Hit Validation in Primary Assay; also: nearly all actives have a fitted effect of over 70% in size
Details: Nrf2/ARE reporter cell assay; Potency: activation; series mostly up to 46.1 µM
Procedure, shortened: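 AREc32 cells stably carrying an ARE-driven firefly luciferase, plated overnight, then exposed 24 h at 37 °C to compounds at several concentrations. ARE activation read as luminescence with Steady-Glo after 30 min at room temperature.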
Potency is read from the fitted curve at half-maximal effect.

Potency, active:
c1ccc(-c2noc(-c3cccc4ccccc34)n2)cc1 2.31 µM, O=C(NC(=S)Nc1cc([N+](=O)[O-])ccc1Cl)c1ccccc1 2.31 µM, Cc1cccc(CC2S/C(=N/N=C/c3ccco3)NC2=O)c1 (stereo not drawn) 0.206 µM, O=C1C2C(C(=O)N1/N=C/c1ccc([N+](=O)[O-])o1)C1C=CC2C12CC2 (stereo not drawn) 18.4 µM, Cc1cc(-c2sccc2Br)nc(-n2cccc2)n1 3.66 µM, NC(=O)c1c(NC(=O)c2ccco2)sc2c1CCC2 2.59 µM, Cc1ccc(/C=C/C(=O)Nc2ccc([N+](=O)[O-])c(NC(=O)/C=C/c3ccc(C)o3)c2)o1 8.2 µM, COc1ccc(Cl)cc1C(=O)O/N=C(\N)c1ccncc1 6.51 µM, Cc1ccc(-c2nc3sc(C#N)c(N)n3c(=O)c2C#N)cc1 8.2 µM, Cc1cccc(C)c1NC(=S)NC(=O)c1cccc(Cl)c1 3.26 µM, O=c1oc2ccccc2cc1-c1nc(-c2cccs2)cs1 3.66 µM, O=[N+]([O-])c1ccccc1S(=O)c1ccccc1[N+](=O)[O-] 16.4 µM, Clc1cccc(Cc2c(-c3ccco3)nc3c4ccccc4ccn23)c1 8.2 µM, COc1cc(/C=N/Nc2nc3ccccc3s2)ccc1OC(=O)c1ccccc1F 4.61 µM, Cc1cc(O)c(NC(=O)c2cc([N+](=O)[O-])ccc2Cl)cc1C 2.31 µM, CC(C)(C)c1csc(NC(=O)CCS(=O)(=O)c2ccc(F)cc2)n1 20.6 µM, CC(=O)c1sc2nc(-c3cccs3)cc(C(F)(F)F)c2c1N 2.59 µM, COc1ccc(O)c(-c2cc(-c3ccc(F)cc3)n[nH]2)c1 7.31 µM, C/C(=N\NC(=O)c1cccc(Br)c1)c1ccccn1 4.61 µM, O=c1oc2ccc(Cl)cc2nc1/C=C(\O)c1cccs1 14.6 µM, C[C@H]1CCC[C@]2(C)C[C@H]3OC(=O)C(CN4CCCCCC4)[C@H]3C=C12 (stereo partly drawn) 5.8 µM, S=c1[nH]nc(-c2ccco2)n1/N=C/c1ccc(Br)s1 2.31 µM, O=C(/C=C/c1ccco1)Nc1cccc2cccnc12 0.82 µM, O=C1CC(c2ccco2)CC(O)=C1C=Nc1cc(Cl)ccc1O (stereo not drawn) 4.61 µM, Nc1ccc2c(c1)Cc1c(F)cccc1-2 18.4 µM, Cc1ccc(C)c(NC(=O)COC(=O)c2cc(=O)c3ccccc3o2)c1 20.6 µM, O=C(CSc1nccc(-c2cccs2)n1)Nc1cccc(Cl)c1Cl 2.31 µM, Cn1c(=O)c2nc(-c3ccccc3)oc2c2ccccc21 1.84 µM, O=C(/C=C/c1ccc2c(c1)OCO2)c1ccc(O)cc1O 14.6 µM, O=c1cc(-c2ccccc2)oc2ccc(Cl)cc12 3.26 µM, Cc1cc(C(=O)Nc2cc(Br)ccc2O)on1 13 µM, CSc1nc2sc3c(c2c(=O)n1C)CCC(C)C3 (stereo not drawn) 18.4 µM, O=[N+]([O-])c1cccc(C=NN=Cc2ccccc2O)c1 8.2 µM, CCn1c(SCC(=O)N/N=C/C=C\c2ccco2)nc2ccccc21 1.84 µM, COC(=O)CSc1nc2ccccn2c(=O)c1C=O 20.6 µM, Brc1cc2c(cc1/C=N/Nc1nc3ccccc3s1)OCO2 2.31 µM, Cc1ccc(Cl)c2sc(NC(=O)C3CC3)nc12 5.8 µM, FC(F)(F)c1cc(-c2cccs2)nc2cc(-c3cccs3)nn12 2.91 µM, O=C(Nc1ncnc2sc3c(c12)CCCCC3)c1ccco1 0.58 µM, O=C(O)c1ccc(-n2ncc(Cl)c(Cl)c2=O)cc1 2.91 µM, COc1ncccc1-c1cc2nc(NCCNC(C)=O)n(C)c(=O)c2s1 2.59 µM, O=C1c2ccccc2C(=O)c2c(Nc3ccc(CCO)cc3)ccc(O)c21 2.31 µM, [O-][n+]1onc2c3cc(-c4ccccc4)nnc3ccc21 8.2 µM, O=C(CC(=O)c1ccccc1O)c1cccc(F)c1 4.61 µM, Cc1nc(NC(=O)c2ccc(Br)o2)ccc1Br 9.2 µM, CCCc1c(C(=O)N/N=C/c2cccs2)nnn1-c1nonc1N 4.11 µM, O=C(Nc1ccc(F)cc1F)c1cc(-c2ccco2)nc2ccccc12 0.731 µM, O=C(NC(=S)Nc1cnc2ccccc2c1)c1ccccc1 2.59 µM, O=C(Nc1ccccc1C(=O)NCCc1ccccc1)c1ccco1 2.06 µM, N#Cc1c(-c2ccco2)cc(-c2ccc(F)cc2)nc1N 2.31 µM, COC(=O)c1cc2nc(-c3ccccc3)cc(C(F)(F)F)n2n1 6.51 µM, O=C(NC1CCCCC1)N(c1ccccc1)c1nnc(-c2cccc([N+](=O)[O-])c2)s1 7.31 µM, O=C(CSc1nccc(-c2cccs2)n1)Nc1cccc(Cl)c1 2.06 µM, Fc1cccc(Cl)c1/C=N/Nc1ccccn1 4.11 µM, COCCNC(=O)c1ccc(-n2c(-c3ccccc3)cc3c2CCC(C)C3)cc1 (stereo not drawn) 16.4 µM, COc1ccc(Br)cc1/C=N/Nc1ccccn1 2.59 µM, COC(=O)c1c(NC(=O)/C=C/C(=O)O)sc(C)c1-c1ccc(C(C)C)cc1 10.3 µM, CN1c2ccsc2/C(=N/Nc2ccccc2)CS1(=O)=O 2.31 µM, COc1ccc(S(=O)(=O)NCCc2csc3nc(-c4ccc(Cl)cc4)nn23)cc1C 5.17 µM, Cc1cccc(NC(=O)Nc2ccc(Br)cc2)n1 8.2 µM, O=C(/C=C/c1ccco1)Nc1ccc(Cl)c(-c2nc3cc(Cl)ccc3o2)c1 1.16 µM, O=C1c2cccc3cccc(c23)C(=O)N1CCCN(C(=O)c1cccs1)c1cccc(F)c1 2.31 µM

Potency, inactive:
O=C(c1ccco1)c1cn(CC(=O)N2CCCc3ccccc32)c2ccccc12
